Laboratory results as given in ChEMBL document CHEMBL3988442, “University of Dundee, Small-Polar-MMV Screening Library” (2021).
For some assays here: Measured potencies and affinities stand elsewhere.

Tests used:
Parameters in all cases: scale not given: direction of the effect not stated beside the values
[1] = target: Protein translocase subunit SecA (Escherichia coli (strain K12)) (UniProt P10408); assay: Assay to Identify E. coli SecA ATPase Inhibitors; type: functional; details: 30 µM
[2] = target: T1, Ubiquitin-activating enzyme e1, putative (Leishmania donovani (strain BPK282A1)) (UniProt E9BSI1); assay: Leishmania donovani Ubiquitin Activating Enzyme (LdE1); type: functional; details: 30 µM
T1 sequence (whole entry): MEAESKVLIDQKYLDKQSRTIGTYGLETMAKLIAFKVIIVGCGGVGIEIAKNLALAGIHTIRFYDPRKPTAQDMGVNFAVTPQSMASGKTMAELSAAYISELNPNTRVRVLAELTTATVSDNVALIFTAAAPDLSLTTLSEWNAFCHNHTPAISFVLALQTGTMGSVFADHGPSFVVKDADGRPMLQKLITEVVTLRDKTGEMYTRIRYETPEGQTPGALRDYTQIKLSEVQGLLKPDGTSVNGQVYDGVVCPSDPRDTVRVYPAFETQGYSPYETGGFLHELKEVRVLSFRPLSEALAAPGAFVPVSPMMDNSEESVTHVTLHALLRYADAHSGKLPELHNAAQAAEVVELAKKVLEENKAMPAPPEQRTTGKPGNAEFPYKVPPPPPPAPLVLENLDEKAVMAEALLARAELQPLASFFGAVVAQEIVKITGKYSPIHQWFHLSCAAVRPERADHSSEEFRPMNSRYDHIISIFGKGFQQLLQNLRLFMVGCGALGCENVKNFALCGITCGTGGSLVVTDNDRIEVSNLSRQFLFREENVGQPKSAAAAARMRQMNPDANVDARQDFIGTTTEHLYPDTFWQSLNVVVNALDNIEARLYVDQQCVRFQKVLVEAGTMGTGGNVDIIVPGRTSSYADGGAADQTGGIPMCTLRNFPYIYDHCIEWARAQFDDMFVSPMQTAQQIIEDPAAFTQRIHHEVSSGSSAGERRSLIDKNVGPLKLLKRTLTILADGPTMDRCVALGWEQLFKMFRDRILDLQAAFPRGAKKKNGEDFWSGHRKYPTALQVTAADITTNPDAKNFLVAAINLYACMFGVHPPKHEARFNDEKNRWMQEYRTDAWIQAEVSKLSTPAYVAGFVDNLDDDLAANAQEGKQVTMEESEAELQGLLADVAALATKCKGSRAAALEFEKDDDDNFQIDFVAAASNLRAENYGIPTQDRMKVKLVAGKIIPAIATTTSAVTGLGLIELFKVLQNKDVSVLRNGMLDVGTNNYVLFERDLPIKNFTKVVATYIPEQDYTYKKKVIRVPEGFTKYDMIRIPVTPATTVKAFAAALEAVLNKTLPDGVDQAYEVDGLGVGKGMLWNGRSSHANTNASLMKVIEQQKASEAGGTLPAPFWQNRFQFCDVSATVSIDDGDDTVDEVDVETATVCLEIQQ

[3] = target: AMP-activated protein kinase, AMPK (Homo sapiens) (UniProt P54646+O43741+P54619+Q9UGJ0+Q9Y478+Q13131+Q9UGI9); assay: AMP-dependent Kinase enzyme assay. An in vitro enzyme assay that detects ADP turnover that is directly proportional to AMPK activity. This uses naive AMPK that is activated during the assay with MK-8722; type: functional; details: 30 µM
[4] = target: Sialic acid-binding Ig-like lectin 9 (Homo sapiens) (UniProt Q9Y336); assay: Hs-Siglec9 ALPHAscreen SOP 20170721; details: 10 µM
Chain of Sialic acid-binding Ig-like lectin 9 (Homo sapiens) (Q9Y336 whole entry): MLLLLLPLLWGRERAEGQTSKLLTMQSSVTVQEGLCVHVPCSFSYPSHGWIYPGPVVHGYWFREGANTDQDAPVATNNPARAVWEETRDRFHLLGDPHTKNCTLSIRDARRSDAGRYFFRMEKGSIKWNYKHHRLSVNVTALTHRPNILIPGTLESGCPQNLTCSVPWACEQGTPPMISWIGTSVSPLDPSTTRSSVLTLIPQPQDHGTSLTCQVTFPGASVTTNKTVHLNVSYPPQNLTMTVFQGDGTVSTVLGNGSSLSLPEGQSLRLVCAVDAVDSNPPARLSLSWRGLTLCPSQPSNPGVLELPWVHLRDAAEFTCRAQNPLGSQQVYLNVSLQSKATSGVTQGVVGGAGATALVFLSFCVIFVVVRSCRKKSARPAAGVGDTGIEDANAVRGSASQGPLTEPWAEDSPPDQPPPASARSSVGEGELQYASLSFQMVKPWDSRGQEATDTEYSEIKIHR

Trypanosoma cruzi = assay: Trypanosoma cruzi phosphomannomutase and mannose-1-phosphate guanylyltransferase assay; type: functional; details: 10 µM
[5] = target: T2, Arginase-2, mitochondrial (Homo sapiens) (UniProt P78540); assay: in vitro enzyme assay to detect the production of urea directly proportional to the activity of Arginase II; type: functional; details: 33.3 µM; also: in the data most compounds retested in dose-response had high values
T2 sequence (whole entry): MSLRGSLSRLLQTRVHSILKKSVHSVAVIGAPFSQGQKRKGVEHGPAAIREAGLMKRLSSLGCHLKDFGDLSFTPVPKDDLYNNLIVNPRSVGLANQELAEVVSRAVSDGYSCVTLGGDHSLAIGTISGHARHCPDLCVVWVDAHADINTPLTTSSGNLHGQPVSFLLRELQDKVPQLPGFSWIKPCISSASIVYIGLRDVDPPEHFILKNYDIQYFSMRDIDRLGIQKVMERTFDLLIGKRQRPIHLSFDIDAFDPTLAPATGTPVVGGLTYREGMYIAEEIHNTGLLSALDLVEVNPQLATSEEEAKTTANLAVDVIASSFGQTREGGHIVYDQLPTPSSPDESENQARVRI

[6] = target: T3, Proteasome subunit beta (Trypanosoma cruzi) (UniProt O96673); assay: Trypanosoma cruzi proteasome chymotrypsin-like activity (TcProtChymo) assay.; also: in the data most compounds retested in dose-response had high values; type: functional; details: 9.37 µM
T3 sequence (whole entry): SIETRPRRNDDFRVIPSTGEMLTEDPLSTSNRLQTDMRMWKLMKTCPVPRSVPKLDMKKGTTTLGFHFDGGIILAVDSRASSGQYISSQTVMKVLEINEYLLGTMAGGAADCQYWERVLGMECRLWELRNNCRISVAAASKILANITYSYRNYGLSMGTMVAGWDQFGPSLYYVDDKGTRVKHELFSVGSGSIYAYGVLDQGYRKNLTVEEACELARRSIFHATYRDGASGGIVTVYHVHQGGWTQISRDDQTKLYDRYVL

Homo sapiens = species: Homo sapiens; assay: To identify inhibition of the IFN signalling (Jak-Stat) pathway via expression of an eGFP reporter gene under the control of an IFN-stimulated response element (ISRE) containing MxA promoter.; type: functional; details: 30 µM
[7] = target: T4, Tyrosyl-tRNA synthetase, putative (Trypanosoma cruzi (strain CL Brener)) (UniProt Q4DSP6); assay: Trypanosoma cruzi tyrosyl tRNA synthetase (TcYRS) _High Tyrosine SOP; type: functional; details: 30 µM; also: in the data most compounds retested in dose-response had high values
T4 sequence (whole entry): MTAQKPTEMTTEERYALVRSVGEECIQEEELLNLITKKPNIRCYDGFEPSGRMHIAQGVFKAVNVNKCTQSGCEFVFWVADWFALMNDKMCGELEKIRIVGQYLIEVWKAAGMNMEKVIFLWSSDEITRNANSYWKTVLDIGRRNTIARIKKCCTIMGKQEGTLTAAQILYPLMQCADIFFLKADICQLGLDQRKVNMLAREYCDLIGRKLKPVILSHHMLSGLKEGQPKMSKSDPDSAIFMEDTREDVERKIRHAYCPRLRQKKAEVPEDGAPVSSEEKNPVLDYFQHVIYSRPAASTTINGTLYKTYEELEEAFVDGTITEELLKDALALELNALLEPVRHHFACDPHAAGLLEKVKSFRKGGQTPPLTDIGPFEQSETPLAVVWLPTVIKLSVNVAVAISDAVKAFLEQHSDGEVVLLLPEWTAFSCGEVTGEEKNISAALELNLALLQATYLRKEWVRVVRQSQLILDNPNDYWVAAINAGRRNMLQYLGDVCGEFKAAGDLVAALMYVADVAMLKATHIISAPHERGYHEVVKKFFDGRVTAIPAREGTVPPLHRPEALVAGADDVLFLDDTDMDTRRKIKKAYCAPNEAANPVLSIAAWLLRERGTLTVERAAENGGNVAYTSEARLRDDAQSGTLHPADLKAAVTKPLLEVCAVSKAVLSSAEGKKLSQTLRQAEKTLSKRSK

[8] = target: T4, Tyrosyl-tRNA synthetase, putative (Trypanosoma cruzi (strain CL Brener)); assay: Trypanosoma cruzi tyrosyl tRNA synthetase (TcYRS) SOP; type: functional; details: 30 µM
[9] = target: Chromo domain-containing protein 1 (Saccharomyces cerevisiae (strain ATCC 204508 / S288c) (Baker's yeast)) (UniProt P32657); assay: ScCHD-1 Enzyme Inhibition Assay; type: functional; details: 30 µM; also: in the data most compounds retested in dose-response had high values
Chain of Chromo domain-containing protein 1 (Saccharomyces cerevisiae (strain ATCC 204508 / S288c) (Baker's yeast)) (P32657 whole entry, the tested form may be a part): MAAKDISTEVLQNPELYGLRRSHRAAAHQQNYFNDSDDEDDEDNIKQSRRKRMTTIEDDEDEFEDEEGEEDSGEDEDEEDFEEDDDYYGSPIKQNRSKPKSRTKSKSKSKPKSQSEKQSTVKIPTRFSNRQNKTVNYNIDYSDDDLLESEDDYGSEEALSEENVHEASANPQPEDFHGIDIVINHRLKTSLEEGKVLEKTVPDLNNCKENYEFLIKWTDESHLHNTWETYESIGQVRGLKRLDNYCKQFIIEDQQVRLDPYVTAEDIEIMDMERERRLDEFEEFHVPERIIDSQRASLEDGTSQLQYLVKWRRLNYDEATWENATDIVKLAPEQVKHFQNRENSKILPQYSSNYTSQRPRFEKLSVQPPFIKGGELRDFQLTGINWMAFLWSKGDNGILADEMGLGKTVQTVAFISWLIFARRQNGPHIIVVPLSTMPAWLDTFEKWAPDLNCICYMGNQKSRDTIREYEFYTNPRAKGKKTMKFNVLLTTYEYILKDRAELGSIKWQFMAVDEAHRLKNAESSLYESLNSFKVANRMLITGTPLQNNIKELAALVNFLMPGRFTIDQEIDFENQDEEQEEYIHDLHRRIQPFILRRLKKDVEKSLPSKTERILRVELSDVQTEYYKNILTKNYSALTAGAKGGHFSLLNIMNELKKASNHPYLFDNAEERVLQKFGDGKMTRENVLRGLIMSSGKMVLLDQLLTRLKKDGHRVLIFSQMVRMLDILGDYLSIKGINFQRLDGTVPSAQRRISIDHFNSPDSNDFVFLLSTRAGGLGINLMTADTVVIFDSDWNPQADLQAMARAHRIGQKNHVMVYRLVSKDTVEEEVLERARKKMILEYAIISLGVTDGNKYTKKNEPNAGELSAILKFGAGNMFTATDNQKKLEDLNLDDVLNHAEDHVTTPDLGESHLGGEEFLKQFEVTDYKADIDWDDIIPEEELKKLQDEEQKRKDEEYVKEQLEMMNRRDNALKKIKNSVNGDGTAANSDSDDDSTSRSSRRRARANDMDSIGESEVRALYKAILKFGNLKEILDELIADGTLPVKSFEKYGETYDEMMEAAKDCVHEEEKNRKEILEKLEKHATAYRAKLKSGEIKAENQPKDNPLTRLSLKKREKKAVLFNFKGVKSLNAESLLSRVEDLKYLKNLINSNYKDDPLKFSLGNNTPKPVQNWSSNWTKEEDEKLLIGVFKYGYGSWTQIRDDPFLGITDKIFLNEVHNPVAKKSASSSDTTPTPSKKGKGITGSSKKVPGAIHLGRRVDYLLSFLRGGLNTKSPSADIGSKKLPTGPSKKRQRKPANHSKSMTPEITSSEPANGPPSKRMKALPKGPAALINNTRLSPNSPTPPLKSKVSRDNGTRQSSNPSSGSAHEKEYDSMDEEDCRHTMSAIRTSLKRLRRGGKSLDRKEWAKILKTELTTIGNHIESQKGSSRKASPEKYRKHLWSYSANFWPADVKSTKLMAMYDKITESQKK

Chain of Protein translocase subunit SecA (Escherichia coli (strain K12)) (P10408 whole entry): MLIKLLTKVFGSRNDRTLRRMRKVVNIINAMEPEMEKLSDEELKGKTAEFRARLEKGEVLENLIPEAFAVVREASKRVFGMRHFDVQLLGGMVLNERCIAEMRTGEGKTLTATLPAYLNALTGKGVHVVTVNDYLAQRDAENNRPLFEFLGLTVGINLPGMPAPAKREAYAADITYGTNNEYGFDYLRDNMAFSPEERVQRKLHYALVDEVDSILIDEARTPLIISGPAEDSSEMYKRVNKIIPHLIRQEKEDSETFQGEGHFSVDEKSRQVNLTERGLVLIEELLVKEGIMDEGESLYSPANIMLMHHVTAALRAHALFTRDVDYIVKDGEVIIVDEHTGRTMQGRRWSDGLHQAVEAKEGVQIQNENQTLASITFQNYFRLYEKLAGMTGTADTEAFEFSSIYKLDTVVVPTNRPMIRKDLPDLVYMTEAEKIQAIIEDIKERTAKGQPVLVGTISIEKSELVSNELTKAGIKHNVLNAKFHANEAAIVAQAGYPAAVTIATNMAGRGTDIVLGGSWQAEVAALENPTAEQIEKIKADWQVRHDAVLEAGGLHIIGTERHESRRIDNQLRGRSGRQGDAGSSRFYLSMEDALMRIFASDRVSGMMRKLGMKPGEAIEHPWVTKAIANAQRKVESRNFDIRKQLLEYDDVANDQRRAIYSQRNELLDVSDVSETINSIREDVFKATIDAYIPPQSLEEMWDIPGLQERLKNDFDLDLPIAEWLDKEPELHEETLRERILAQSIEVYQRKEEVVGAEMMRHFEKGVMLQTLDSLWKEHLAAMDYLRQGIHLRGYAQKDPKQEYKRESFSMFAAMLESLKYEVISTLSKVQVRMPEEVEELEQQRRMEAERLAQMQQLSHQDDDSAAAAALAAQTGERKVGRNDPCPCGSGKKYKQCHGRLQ

SMILES | Percent Effect [1] [%] | Percent Effect [2] [%] | Percent Effect [3] [%] | Percent Effect [4] [%] | Percent Effect (Trypanosoma cruzi) [%] | Percent Effect [5] [%] | Percent Effect [6] [%] | Percent Effect (Homo sapiens) [%] | Percent Effect [7] [%] | Percent Effect [8] [%] | Percent Effect [9] [%]
O=C(CCCc1nc2ccccc2[nH]1)N1CCCC(n2cccn2)C1 (configuration not stated) | -4.65 | 10.5 | -3.13 | 5.64 | 8.27 | -5.36 | 7.18 | -2.05 | 5.39 | 17.1 | -12
CC(=O)NCCC1CCCCN1S(=O)(=O)c1cccc(C#N)c1 (configuration not stated) | -7.77 | 8.22 | 1.2 | 3.78 | 1.98 | -2 | 13.6 | 4.41 | 2.08 | 8.64 | 0.784
CCn1cc(NC(=O)NCC(O)COc2cccc(F)c2)cn1 (configuration not stated) | 2.07 | 13.2 | -3.12 | 0.363 | -7.14 | 1.92 | 6.68 | 13.5 | 2.45 | 17.1 | -8.89
O=S(=O)(C1CC1)N1CCO[C@H]2[C@H](OCCN3CCCC3)CC[C@@H]21 | 0.18 | 18.7 | -5.59 | -6.26 | 5.6 | -62.2 | 9.74 | 17.6 | 5.21 | 20 | -11.8
COCC(=O)N1CC[C@@H]2O[C@H](COCc3ccncc3)CC[C@@H]21 | -3.69 | 18.9 | 10.4 | -8.21 | -4.2 | 9.24 | 16.6 | -0.209 | 1.08 | 17.9 | -0.872
O=C1CC(N(C(=O)c2ccc3[nH]c4c(c3c2)CCCC4)C2CC2)C(=O)N1 (configuration not stated) | -1.37 | 27.9 | -6.86 | -8.64 | 6.33 | -3.8 | 19.7 | -7.55 | 7.39 | 24.1 | -8.05
Cc1noc(C(C)C)c1C(=O)NCC(c1cccc(F)c1)N(C)C (configuration not stated) | 0.211 | -2.53 | 0.144 | -2.52 | -1.6 | 5.32 | -7.45 | 2.06 | 2.46 | -8.86 | 2.02
COCCC(=O)N1CCN(C)c2ncccc2C1 | -4.6 | 2.6 | 1 | 7.83 | -2.06 | -1.38 | 3.83 | 2.13 | 5.38 | 6.17 | 2.1
O=C(C1CC=CC1)N1CCc2c(COCc3ccncc3)cncc2C1 | 0.346 | 5.48 | 3.39 | 12.2 | 0.198 | -1.2 | 29.9 | -4.59 | 11.5 | 11.1 | -4.36
COCCN1CCC(N(Cc2noc(C3CC3)n2)C(C)=O)C1 (configuration not stated) | -2.54 | 13.5 | -5 | -6.65 | -5.11 | -0.924 | 18.3 | 20.9 | 0.99 | 11 | -8.27
CC(C)c1nccn1-c1cccc(C2CCN(C)CC2)n1 | -4.43 | 9.46 | 4.91 | -4.03 | 4.54 | -5.8 | 14.2 | 0.127 | 1.07 | 6.49 | -24.6
CNC(=O)C(C)(C)NC(=O)c1cc(OCC2CCC2)cc(C(=O)OC)c1 | -0.888 | 11 | 28.1 | -1.12 | 2.35 | 15.9 | 12.6 | 31.3 | 6.45 | 15 | -3.04
O=C(C1CCC1)N1CCN(C(=O)c2cnccn2)[C@H]2CS(=O)(=O)C[C@H]21 | -0.271 | 13.5 | -3.89 | 16.5 | 7.34 | 0.476 | 9.65 | 3.49 | 4.76 | 17.1 | -3.81
CC1CCCN(CCNC(=O)c2cncnc2C(C)C)C1 (configuration not stated) | -2.89 | 6.94 | -1.93 | -5.17 | -4.96 | 0.442 | 8.25 | -15.9 | 4.21 | 12.8 | -3.15
CCN1CCOC(CNCc2ccccn2)C1 (configuration not stated) | -1.35 | 0 | -15.7 | 4.04 | 7.19 | 1.8 | -3.64 | -4.24 | 8.37 | 16.1 | -1.88
Cc1ccccc1C(=O)NCc1ccc(N2CCNC(=O)C2)cc1 | 1.43 | 5.41 | -9.32 | 6.76 | 1.16 | -14.8 | 14.3 | -13.4 | 15.3 | 17.1 | -3.63
Cn1ncc2c1CN(Cc1cccnc1)CC2COCC1CC1 (configuration not stated) | -0.107 | 2.74 | -3.62 | 3.4 | 6.55 | 4.79 | 12.6 | -15.1 | 4.17 | 8.64 | -7.87
O=C(c1c[nH]c(=O)c(Cl)c1)N1C[C@@H]2CC[C@H](C1)N(Cc1ccccc1)C2 | -3.94 | 5.48 | 12.1 | 13.9 | 2.58 | -8.78 | 15.2 | 9.64 | 2.08 | 11.1 | -3.03
COc1cc(C(=O)NS(=O)(=O)c2cccc(C#N)c2)ccc1C | -1.35 | -10.8 | -1.79 | 1.78 | 7.15 | -0.554 | 2.33 | 10.3 | -5.94 | -1.22 | -2.42
COc1cccc(COCC(=O)N2CCC(CC(N)=O)CC2)c1 | -3.54 | 7.89 | -1.04 | -0.0672 | -6.77 | 5.75 | 0.334 | 23.7 | 5.39 | 12.2 | -3.41
Cc1nc(CN2CCCC(Cn3cc(CCO)nn3)C2)c[nH]1 (configuration not stated) | -1.16 | 0 | -4.62 | 20.6 | 5.21 | 0.952 | 5.17 | -10.1 | 1.59 | 9.76 | -7.08
COC(=O)c1ccc(N2CCN(C(=O)c3ccncc3)C(C)C2)cc1 (configuration not stated) | -4.64 | 20.2 | -9.5 | 4.75 | 4.63 | -2.66 | 10.1 | 20.8 | 8.37 | 24.1 | -9.65
